Screens deposited in PubChem BioAssay by several laboratories.
RecA intein inh: Mtb RecA intein splicing inhibition; 290,000 tested, 0.75% active; inhibition, % (no concentration beside the values); P9WHJ3; cell-free RecA intein splicing, fluorescence; in the data active = inhibition above about 30%;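 also: 0% = vehicle wells and 100% = reference inhibitor control wells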
Target sequence (P9WHJ3 whole entry, looked up): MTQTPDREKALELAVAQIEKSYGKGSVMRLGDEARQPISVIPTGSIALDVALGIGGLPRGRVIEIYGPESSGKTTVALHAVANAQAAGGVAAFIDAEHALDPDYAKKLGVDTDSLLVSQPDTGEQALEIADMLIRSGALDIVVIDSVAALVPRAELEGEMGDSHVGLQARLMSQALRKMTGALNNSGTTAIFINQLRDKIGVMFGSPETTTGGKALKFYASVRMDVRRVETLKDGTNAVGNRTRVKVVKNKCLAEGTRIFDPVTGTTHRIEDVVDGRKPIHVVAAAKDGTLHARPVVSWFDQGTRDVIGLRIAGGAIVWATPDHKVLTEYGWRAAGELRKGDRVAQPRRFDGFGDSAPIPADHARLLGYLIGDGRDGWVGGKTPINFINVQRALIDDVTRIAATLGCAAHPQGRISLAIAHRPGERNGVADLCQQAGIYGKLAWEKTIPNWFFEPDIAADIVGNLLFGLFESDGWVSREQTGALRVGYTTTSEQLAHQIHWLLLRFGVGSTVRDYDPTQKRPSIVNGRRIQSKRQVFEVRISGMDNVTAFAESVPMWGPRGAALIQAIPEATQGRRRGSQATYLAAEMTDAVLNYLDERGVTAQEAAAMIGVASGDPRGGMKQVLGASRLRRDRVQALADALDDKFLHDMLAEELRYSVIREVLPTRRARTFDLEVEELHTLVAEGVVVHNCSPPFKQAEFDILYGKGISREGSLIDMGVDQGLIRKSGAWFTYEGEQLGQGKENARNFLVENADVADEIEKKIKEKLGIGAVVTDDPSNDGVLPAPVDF
Mtb betalactam: beta-lactam sensitization of Mtb H37Rv. M. tuberculosis H37Rv growth with meropenem, percent inhibition. inhibition, % at 25 µM. 330,000 tested, 0.27% active. AID 434955; call rule not given here;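 also: growth measured after seven days incubation then overnight dye step; 0% = bacteria only wells and 100% = bacteria with antibiotic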
Mtb FBA inh: Mtb fructose-bisphosphate aldolase inhibition; P9WQA3; purified M. tuberculosis FBA, fluorescence read-out; inhibition, % at 1 µM; 360,000 tested, 2.3% active; AID 588726; in the data active = inhibition above about 27%;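 also: 0% = vehicle and 100% = reference inhibitor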
UGM FP inh: blocks M. tuberculosis UGM enzyme. P9WIQ1. purified UGM, fluorescence polarization probe displacement. inhibition, % at 10 µM. 320,000 tested, 0.06% active; in the data active = inhibition above about 10%, passing the limit was not always enough
GDH-TPI counter: inhibits GDH-TPI coupling enzymes, artifact for Mtb FBA screen; GDH-TPI coupled enzyme counterscreen, NADH absorbance; 360,000 tested, 1.2% active; inhibition, % at 4.8 µM; in the data active = inhibition above about 30%;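 also: 0% = DMSO wells and 100% = wells lacking the enzyme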
Rv3671c protease: inhibits the M. tuberculosis serine protease Rv3671c; P9WHR9; inhibition, % at 5.96 µM; 320,000 tested, 0.048% active; AID 2606; in the data active = inhibition above about 38%;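 also: extracellular domain of Rv3671c used as enzyme; 0% = enzyme with DMSO and 100% = no enzyme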
* marks the source's active call; other numbers are inactive results; i = inactive; · = no result given; + = active, no number. In the library only some 4% were active in any assay of this set; here they are far more common.

SMILES	RecA intein inh	Mtb betalactam	Mtb FBA inh	UGM FP inh	GDH-TPI counter	Rv3671c protease
NS(=O)(=O)c1ccc(N2N=C(c3ccccc3)CC2c2ccc(Br)cc2)cc1 (stereo not drawn)	·	·	187*	·	9	·
COc1ccc(CNC[C@H]2O[C@@H](n3ccc(=O)[nH]c3=O)[C@H](O)[C@@H]2O)cc1	·	·	-1	·	·	·
Cc1ccc(C)c(C(O)c2ncc(-c3ccccc3F)[nH]2)c1 (stereo not drawn)	·	·	-1	·	6	·
O=C1N=C(N2CCCCC2)S/C1=C\c1ccc(Cl)cc1	3	92	-1	-1	28	1
Cc1cc(C)n2nc(SCCC(=O)NCc3ccccc3)nc2n1	-1	-8	0	0	10	2
CC(=O)Oc1cc2oc(=O)c3c(c2cc1Cl)CCC3	·	-5	+	0	8	-2
CCOC(=O)C1CCN(C(=O)c2cc3c(=O)n4ccccc4nc3s2)CC1	-31	-7	159*	-1	14	-1
C=CCn1c(O)c(/C=N/N2CCCCC2c2cccnc2)c(=O)[nH]c1=S (stereo not drawn)	-2	3	-2	2	31*	-7
CCCCNC(=O)C(NC(=O)c1cccc(C(F)(F)F)c1)C(=O)c1ccccc1 (stereo not drawn)	·	·	-1	·	·	·
CCC(=O)N/N=C/c1ccc(-c2ccc([N+](=O)[O-])cc2)o1	3	-3	-6	-1	23	-5
NS(=O)(=O)c1ccc(N2N=C(c3ccccc3)CC2c2ccccc2Cl)cc1 (stereo not drawn)	·	·	188*	·	25	·
COc1cc(/C=N/NC(=O)c2cc3c(ccc4ccccc43)o2)cc(OC)c1O	-7	5	5	-2	49*	9
CC(=O)Nc1ccc(-c2csc(NC(=O)C3CSC4(C)CCC(=O)N34)n2)cc1 (stereo not drawn)	-4	-1	-2	0	4	-5
O=C(Nc1nnc(SCc2ccc(Cl)cc2)s1)c1ccco1	-2	-5	-2	0	32*	-3
N#Cc1c(-c2cccnc2)c2c([nH]c1=O)-c1ccccc1OC2	-449	-4	+	0	14	6
COC(=O)c1[nH]c2cc(OC)c(OC)cc2c1/C=N/Nc1ccccc1	-2	54	19	-1	18	14
CCN(CC)S(=O)(=O)c1ccc(C(=O)NCC(=O)NCc2ccc3c(c2)OCO3)cc1	·	·	3	·	18	·
O=C(CCc1c[nH]c2ccccc12)N/N=C/c1ccc2c(c1)OCO2	-2	-6	-1	0	38*	-1
CCS(=O)(=O)Nc1ccc(-c2nc3cccnc3s2)cc1	-18	-7	+	1	24	-4
C[C@@H]1CN([C@@H](C)CO)C(=O)c2cc(NS(C)(=O)=O)ccc2O[C@@H]1CN(C)Cc1ccc(C(F)(F)F)cc1	·	·	5	·	4	·
CCOc1ccc(N=C2NC(=O)CS2)cc1	-1	6	0	0	5	9
CC(OC(=O)CC1CCCCC1)C(=O)Nc1cccc(C#N)c1 (stereo not drawn)	-2	-16	2	-1	0	-4
Cc1nc2nc(Cc3ccccc3)nn2c(C)c1Cl	-2	6	1	-1	9	-4
COc1ccc(CN2CCC(C)CC2)cc1OCc1ccccc1	2	-5	2	3	6	·
O=S(=O)(N/N=C\C=C\c1ccccc1)c1ccc(Br)cc1	-2	0	-2	0	39*	3
SMILES	RecA intein inh	Mtb betalactam	Mtb FBA inh	UGM FP inh	GDH-TPI counter	Rv3671c protease
Cc1cccc(C2CC(c3ccccc3)=NN2c2ccc(S(N)(=O)=O)cc2)c1 (stereo not drawn)	·	·	+	·	12	·
CCn1ccnc1CN1CCC(n2nccc2NC(=O)c2ccccc2OC)CC1	0	5	-1	4	3	2
COc1cc(CCC(=O)OCC(=O)Nc2ccc(F)c(F)c2)cc(OC)c1OC	-5	4	2	0	-1	5
Cc1nn(C(=O)c2cccnc2)c(C)c1Sc1ccc(Br)cc1	44*	7	0	-1	2	1
CC1=CC2=NC(=O)CC(C)(C(=O)N(CC(=O)NC(C)(C)C)C3CCCC3)N2C=C1 (stereo not drawn)	0	-5	9	-1	2	-6
N#Cc1c(N2CCCCC2)nc(N)c2c(N)nc3c(c12)CC(CCl)O3 (stereo not drawn)	-4	3	16	6	7	-1
CCN1CCCC1CNC(=O)c1cc2c(-c3ccc(Cl)cc3)nn(C)c2s1 (stereo not drawn)	3	38	22	1	4	-7
O=C(c1nc2nc(-c3ccccc3)cc(C(F)(F)F)n2n1)N1CCOCC1	-4	4	19	-1	13	4
CN(C)c1ccc(/C=N/Nc2cccc(C(=O)O)c2)cc1	-5	5	1	1	37*	-2
Oc1ccc(C(=Nc2ccccc2)c2ccccc2)c(O)c1	·	·	-2	·	45*	·
Cc1ccc(NC(=O)/C=C/c2ccco2)nc1	-3	2	0	-2	32*	3
COc1ccc(C2CC=C(C(C)=O)CN2S(=O)(=O)c2ccc(C)cc2)cc1 (stereo not drawn)	·	·	3	·	·	·
O=C(CSc1nc2nc(-c3cccs3)cc(C(F)(F)F)c2c(=O)[nH]1)C(F)(F)F	-58	-12	+	1	14	-15
CCN(C(=O)Cc1c(C(=O)O)n(C)c2ccccc12)c1cccc(C)c1	-1	7	3	-2	5	5
Cc1cc(OC(C)C(=O)NCCCN2CCOCC2)ccc1Cl (stereo not drawn)	0	-5	3	2	1	-9
Cc1cc(=O)oc2c(CN3CCC(C)CC3)c(O)c(Cl)cc12	-108	7	+	5	15	9
Cc1c(C2(O)CCCCC2)[nH]c2cnccc12	·	-1	127*	4	13	-12
N#C/C(=C\c1cccs1)C(=O)NCc1cccnc1	0	-2	-1	-1	36*	14
O=P(O)(O)c1cc(-c2ccccc2)oc1-c1ccccc1	0	-9	164*	1	37*	6
O=C(c1ccc(C(=O)N2CCCc3ccccc32)s1)N1CCCc2ccccc21	0	3	-2	-5	13	-3
COc1cc(N/N=C/c2ccccc2O)ncn1	-3	95	3	2	47*	-2
Cc1cccc(-n2c(O)c(/C=N/NC(=O)c3ccccc3Cl)c3ccccc3c2=O)n1	-39	0	27	0	35*	10
